Source: PubChem BioAssay
Caspase-1 inhib = allosteric or competitive inhibitors of human caspase-1; 75,000 tested, 0.03% active; P29466; Potency, µM (doses to about 57.5 µM), inactives show at the highest dose activity change, negative = inhibition, actives largely listed as inhibitors; Caspase-1 enzyme, Ac-WEHD-AFC fluorogenic rate;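 note: plate controls were vehicle for no effect and no substrate for full effect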
15-hLO-2 inh = inhibitors of human 15-lipoxygenase 2 (ALOX15B). 110,000 tested, 0.56% active. purified 15hLO-2, xylenol orange hydroperoxide absorbance. Potency, µM (titrated, usually from 57.1 µM), for inactives: at the highest dose activity change, negative = inhibition, hits mostly inhibitors. O15296. AID 881; note: % is set by controls: 0 for no effect and ±100 for the full control effect; nearly all actives have a fitted effect of over 60% in size
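Read-out: hydroperoxide product oxidises ferrous iron, measured as xylenol orange complex via the 573-to-405 nm absorbance ratio after 30 min. Reaction: 50 nM enzyme, 15 min compound preincubation, 45 uM arachidonic acid, 90 min RT, Hepes pH 7.5 with Triton X-100.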
ALOX15 inhib = 15-hLO (ALOX15) enzyme inhibition | Potency, µM (titrated, usually from 57.1 µM), for the others: top-dose activity change, negative = inhibition, actives largely listed as inhibitors | P16050 | purified 15hLO-1, xylenol orange hydroperoxide absorbance | 74,000 tested, 1.4% active; note: % is set by controls: 0 for no effect and ±100 for the full control effect; nearly all actives have a fitted effect of over 55% in size
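Purified human 15hLO-1 (40 nM) in 25 mM Hepes pH 7.5, 0.01% Triton X-100, preincubated 15 min RT with compound, then 50 uM arachidonic acid for 6 min. Hydroperoxide read by ferrous/xylenol orange, 30 min; 573/405 nm absorbance ratio gave progress.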
TSHR agonist = activates the human thyroid stimulating hormone receptor | HEK293-CNG-TSHR cells (CNG channel as cAMP sensor), membrane potential dye, cAMP | 73,000 tested, 0.48% active | P16473 | Potency, µM (top dose mostly 57.1 µM), without a hit: at the top dose activation, actives largely listed as activators | AID 926; active = well fitted activation curve with a large enough effect in the main read-out, with a control signal flat, not every such curve was filed as active; inconclusive = small, poorly fitted or top-dose-only effect, or a change in a side signal; inactive = no such curve, though single readings can be large or run the other way; % of control where 0% means no effect;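 note: the control signal comes from parental cells without the receptor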
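cAMP rise detected as CNG-channel membrane depolarization by fluorescent dye (emission 590 nm), 30 min after compound, following 60 min dye loading containing 100 uM RO 20-1724 at room temperature. Cells: TSHR/CNG HEK 293, with parental CNG HEK 293 as control.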
Casp7 inh = blocks human caspase-7 allosterically or competitively; P55210; AID 889; recombinant caspase-7, Ac-DEVD-AFC fluorescence rate; Potency, µM (series often up to 57.5 µM), for inactives: top-dose activity change, negative = inhibition, actives largely listed as inhibitors; 75,000 tested, 0.02% active; active = well fitted inhibition curve with a large enough effect in the main read-out, with a control signal flat, not every such curve was filed as active; inconclusive = small, poorly fitted or top-dose-only effect, or a change in a side signal; note: % of control where 0% means no effect
HEK293 cAMP ctrl = raises cAMP in parental HEK293 cells, TSHR agonist counter-screen | parental HEK293 CNG cAMP sensor, membrane potential fluorescence | Potency, µM (top dose mostly 57.1 µM), without a hit: at the top dose activation, most hits filed as activators | 73,000 tested, 2.5% active; note: % of control where 0% means no effect; nearly all actives have a fitted effect of over 55% in size
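Parental HEK 293 cells stably expressing a cAMP-gated CNG channel were loaded with membrane potential dye containing 100 uM RO 20-1724 for 60 min. Compound added for 30 min; depolarization read as fluorescence intensity at 590 nm.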
* = called active by the depositor; ? = inconclusive; / = no result given; ! = not active in a repeat; [ ] = dose if it differs, or a comment. Compounds with a hit are over-represented: about 3% of the library has one in this group of screens. Unless noted, calls come from the whole dose curve; as a rule, active = well fitted curve in the direction sought with a large enough effect; inconclusive = small, poorly fitted or top-dose-only effect, or another doubt; inactive = no such curve, though single readings can be large; an effect the other way counts as inactive or inconclusive. Potency is the fitted concentration of half-maximal effect.

SMILES | Caspase-1 inhib | 15-hLO-2 inh | ALOX15 inhib | TSHR agonist | Casp7 inh | HEK293 cAMP ctrl
CC[C@@H](c1ccccc1)n1c(=O)n2n(c1=O)[C@H]1[C@H](O)[C@H]3O[C@H]3C(=O)[C@H]1CC2 | 3%[11.5 µM] | / | 10%[11.4 µM] | 0%[11.4 µM] | -9%[11.5 µM] | 3%[11.4 µM]
Nc1c(C(=O)Nc2nc3ccccc3s2)sc2nc(-c3cccs3)ccc12 | / | 13µM* | / | / | / | /
CN(C)CCOc1ccccc1-c1ccccc1 | / | 1% | / | / | / | /
COc1ccc(CNc2ncncc2-c2ccccc2C(F)(F)F)c(OC)c1 | -1% | 45% | ? | ? | -8% | ?
COc1ccc2nc(C)cc(N3CCOCC3)c2c1 | -3% | 3% | -5% | 9% | -4% | 15%
COC(=O)N1CCC2(CCN(C(=O)Nc3ccc(OC)cc3)CC2)CC1 | 0% | -5% | 2% | ? | 0% | 16µM*
Cc1cc2ncn(-c3ncnc4sc5c(c34)CCC(C)C5)c2cc1C (stereo not drawn) | / | 30% | / | / | / | /
Cc1noc(C)c1CSc1nc2ccccc2c(=O)n1-c1ccc(F)cc1F | -3% | -7% | ? | ? | -1% | 16µM*
FC(F)(F)c1ccccc1-c1ccc2ncnc(NCc3cccs3)c2c1 | -4% | 57% | 2% | ? | -10% | 10µM*
CSCCOC(=O)C1=C(C)Nc2ccc(C)cc2S1 | / | 5µM* | / | / | / | /
COc1ccc2c3c(cccc13)N(C)N=C2C | / | 2.5µM* | / | / | / | /
CCCc1cc(C(N)=O)c(NC(=O)C2CCCO2)s1 (stereo not drawn) | -6% | -21% | 25µM* | ? | -8% | ?
CCOC(=O)c1c(C)nc2c(C)cccn12 | / | 1% | / | / | / | /
CCOC(=O)Cc1csc(SCn2nnc3ccccc3c2=O)n1 | -1% | -2% | -7% | 8% | 0% | 20%
COc1ccc(-c2nc(=S)[nH][nH]2)cc1 | -2% | ? | -25% | -1% | 0% | -18%
COc1cccc(NC(=O)c2ccccc2-c2nc(-c3ccc(Cl)cc3)no2)c1 | -6% | 5% | -11% | ? | -3% | ?
CC(C)(C)COS(=O)OCC(C)(C)C | -3%[11.5 µM] | -8%[11.4 µM] | 1%[11.4 µM] | -7%[11.4 µM] | 0%[11.5 µM] | 21%[11.4 µM]
CC(C)(C)c1ccc(S(=O)(=O)/C=C\C#N)cc1 | -2% | -1% | -8% | ? | -2% | 25µM*!
CO[C@@H]1COC(=O)[C@H](COCc2ccccc2)NC(=O)C/C=C\[C@@H](C)[C@H](OC)COC(=O)[C@@H](C)NC(=O)C/C=C\[C@H]1C | -2%[11.5 µM] | / | 0%[11.4 µM] | / | -1%[11.5 µM] | 14%[11.4 µM]
COc1ccc2c(c1)c(CC(=O)O)c(C)n2Cc1ccc(F)cc1 | 0% | -15% | -9% | ? | 1% | ?
COc1cccc(C2=NC(C)(C)NC(c3ccccc3O)C2)c1 (stereo not drawn) | ? | -1% | 32µM* | 25% | -21% | 3%
NC(Cc1cc(I)c(Oc2cc(I)c(O)c(I)c2)c(I)c1)C(=O)O (stereo not drawn) | 2% | -2% | 13µM* | / | -1% | /
CCN(Cc1ccccc1)C(c1ccccn1)c1nnnn1C(C)(C)CC (stereo not drawn) | -3% | -4% | 5% | ? | 5% | 5µM*
O=C(Nc1cccc(Br)c1)c1cc2ccccc2o1 | -6% | 2% | -22% | ? | -2% | 25µM*
CCCC[C@@H]1C[C@H]1C(NC(=O)c1ccco1)c1ccccc1C(F)(F)F (stereo partly drawn) | -2% | -3% | / | ? | -1% | 32µM*
CCOC(=O)c1c(C)nc2c3ccccc3ccn12 | 1% | -1% | 16µM* | 17% | 0% | 23%
CCc1cc(=O)oc2cc(OCC(=O)OC)c(Cl)cc12 | -2% | -1% | 1% | 15% | -3% | -14%
CCc1ccc(-c2nnn(CCC(=O)OC)n2)cc1 | -1% | 12% | 1% | ? | 1% | 7.9µM*
COC(=O)C(/C=C/C(C)Cc1cc(Br)cc(OCc2ccccc2)c1OC)OCc1ccccc1 (stereo not drawn) | 2%[11.5 µM] | / | -3%[11.4 µM] | 7%[11.4 µM] | 2%[11.5 µM] | 16%[11.4 µM]
N#Cc1c(Sc2ncc(C(F)(F)F)cc2Cl)nsc1C/C=N\OCc1ccccc1Br | / | 13µM* | / | / | / | /
